From PubChem BioAssay
KCNQ2 pot: enhances the rat KCNQ2 potassium channel | CHO-K1 KCNQ2, FluxOR thallium flux fluorescence; stronger effect = higher value | B-score at 10 µM | hit rate 0.54% among 310,000;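 active = fluorescence ratio B-score at least 3 SD of library B-scores, with initial fluorescence B-score within 3 of them, cut at about 5.3 in these data; same plate scores as AID 2156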;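 note: B-score of peak minus minimum over baseline fluorescence ratio after K+ and Tl+ stimulus; positive B-score means potentiation of KCNQ2 with more thallium influx and brighter signal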
Target sequence (O88943 whole entry, looked up): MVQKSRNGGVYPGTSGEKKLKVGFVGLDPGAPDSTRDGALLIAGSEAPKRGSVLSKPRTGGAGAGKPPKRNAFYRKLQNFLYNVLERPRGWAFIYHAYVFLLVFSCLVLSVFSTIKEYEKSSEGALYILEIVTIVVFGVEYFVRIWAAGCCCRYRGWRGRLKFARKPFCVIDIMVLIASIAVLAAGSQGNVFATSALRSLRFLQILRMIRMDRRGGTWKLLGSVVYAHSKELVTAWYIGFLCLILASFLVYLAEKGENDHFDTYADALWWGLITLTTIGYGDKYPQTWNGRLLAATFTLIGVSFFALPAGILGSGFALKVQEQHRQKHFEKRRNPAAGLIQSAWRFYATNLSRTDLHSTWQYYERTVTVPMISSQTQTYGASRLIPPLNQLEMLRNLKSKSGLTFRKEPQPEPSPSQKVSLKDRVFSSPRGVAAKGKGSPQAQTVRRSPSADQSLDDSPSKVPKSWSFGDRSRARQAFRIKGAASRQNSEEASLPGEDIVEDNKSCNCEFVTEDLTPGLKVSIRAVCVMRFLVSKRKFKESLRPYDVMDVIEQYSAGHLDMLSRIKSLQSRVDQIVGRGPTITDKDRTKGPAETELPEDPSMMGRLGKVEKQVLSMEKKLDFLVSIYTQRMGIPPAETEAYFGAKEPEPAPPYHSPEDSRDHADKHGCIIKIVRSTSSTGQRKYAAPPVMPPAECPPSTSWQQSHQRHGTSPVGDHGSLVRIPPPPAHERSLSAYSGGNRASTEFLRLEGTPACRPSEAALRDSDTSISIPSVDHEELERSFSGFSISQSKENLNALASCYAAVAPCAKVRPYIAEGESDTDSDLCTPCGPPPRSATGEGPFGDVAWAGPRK
KCNQ2 inh: blocks the rat KCNQ2 potassium channel; B-score at 10 µM; CHO-K1 KCNQ2, FluxOR thallium flux, 20 min; stronger effect = lower value; O88943; hit rate 1.1% among 310,000; AID 2156;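 active = fluorescence ratio B-score at most minus 3 library SDs, with starting brightness B-score within 2 library SDs, cut at about -5.5 in these data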
Each line names hits and unclear results; the compound was inactive in the other large screens. The list is not random: actives were taken first. Their share in the collection is about 1.6%.

N[C@@H](Cc1cc(I)c(Oc2ccc(O)c(I)c2)c(I)c1)C(=O)O	none
CCN(CC)c1ccc(S(=O)(=O)N2CCOCC2)cc1NC(=O)CSc1nnc(N)s1	none
COc1ccc(C(=O)NNC(=O)Cc2ccc([N+](=O)[O-])cc2)cc1	none
COc1ccc(C(=O)COC(=O)Cc2n[nH]c(=O)c3ccccc23)c(OC)c1	none
c1cc2c3c(cccc3c1)C(N1CCOCC1)=N2	none (no result: KCNQ2 pot)
CCOc1ccc(S(=O)(=O)NNS(=O)(=O)c2ccc(C)cc2C)cc1	none (no result: KCNQ2 pot)
COc1ccc(CCN(Cc2nc(-c3ccccc3)no2)Cc2nc(-c3ccccc3)no2)cc1OC	KCNQ2 inh -6.22
NCCNc1ccc(C(=O)N2c3ccccc3Sc3ccccc32)cc1[N+](=O)[O-]	KCNQ2 inh -8.1
CCc1sc(C(=O)Nc2ccc3c(c2)OCCO3)cc1Br	none
Cc1cc(C)cc(N(CCC#N)C(=O)CSC2=Nc3ccccc3C3CC=NN23)c1 (centres undefined)	KCNQ2 inh -6.11
Cc1cc(C)c2nc(-c3cccnc3)cc(C(=O)NC(C)c3cnn(C)c3C)c2c1 (centres undefined)	KCNQ2 inh -8
COc1cc(NC(=O)Cn2cnc(S(=O)(=O)N3CCOCC3)c2)cc(OC)c1OC	none (no result: KCNQ2 pot)
COc1ccc(CC(=S)NCCc2ccccc2)cc1	KCNQ2 inh -6.02
Cc1c(C)n(C(=O)CN2CCC(C(N)=O)CC2)c2ccccc12	none (no result: KCNQ2 pot)
Cc1cc(C)c(NC(=O)CN(c2ccccc2)S(=O)(=O)N(C)C)c(C)c1	KCNQ2 inh -5.61
CSCCC(NC(=O)c1ccc(Cl)cc1Cl)C(=O)OC1CCCCC1=O (centres undefined)	KCNQ2 inh -8.1
Oc1ccc2n[nH]nc2c1	none
CCCN1CCC2(CC1)NC(C(=O)O)Cc1c2[nH]c2ccccc12 (centres undefined)	none (no result: KCNQ2 pot)
Cc1ccc(/C=N/N2C(=S)SC(C)(C)C2N(O)C(=O)Nc2ccc([N+](=O)[O-])cc2)cc1 (centres undefined)	none (no result: KCNQ2 pot)
CC(Oc1ccc(F)cc1)C(=O)Nc1cc(S(=O)(=O)N2CCOCC2)ccc1N1CCCCC1 (centres undefined)	KCNQ2 inh -8.14
Cc1c(CCOC(=O)C23CC4CC(CC(C)(C4)C2)C3)sc[n+]1CC(=O)c1ccccc1	KCNQ2 inh -6.51
Oc1ccccc1CN(Cc1ccco1)CC(O)COCc1ccc(Cl)cc1 (centres undefined)	KCNQ2 inh -6.1
CSc1ccc(S(=O)(=O)Nc2ccc(S(=O)(=O)Nc3ccc(C)cc3)cc2)cc1	none (no result: KCNQ2 pot)
CN(C)c1ccc(/C=N/N2C(=S)SC(C)(C)C2N(O)C(=O)Nc2ccc([N+](=O)[O-])cc2)cc1 (centres undefined)	KCNQ2 inh -6.8
COC(=O)CSc1n[nH]c(-c2ccncc2)n1	none
COc1ccc(-c2csc(NC(=O)C3CCN(c4ncnc5sc(C)c(C)c45)CC3)n2)cc1OC	none (no result: KCNQ2 pot)
COc1cc(CNCc2cccc3ccccc23)cc(OC)c1	none (no result: KCNQ2 pot)
O=C(COc1ccc(C(=O)NCC2CCCO2)cc1)Nc1cccc(C(F)(F)F)c1 (centres undefined)	none (no result: KCNQ2 pot)
Cn1c(SCC(=O)Nc2ccc(Cl)cc2F)nnc1-c1ccco1	KCNQ2 inh -5.8
O=C1N=c2ccc([N+](=O)[O-])cc2=C1c1sc(=O)[nH]c1O	none (no result: KCNQ2 pot)
CC(NC(=O)COc1ccc(Br)cc1)C1CCCO1 (centres undefined)	none (no result: KCNQ2 pot)
Cc1ccc2cc(/C=C(\C#N)C(N)=O)c(N3CCCCC3)nc2c1	none (no result: KCNQ2 pot)
O=C(c1cc(C2CC2)on1)N1CCN(c2ccccc2)CC1	none
O=C(Cn1cc(Cl)c([N+](=O)[O-])n1)NCCC1=CCCCC1	none
CCOC(=O)c1nnn(CC(=O)N2N=C(c3cc(C)ccc3C)CC2c2ccc(OC)cc2)c1C(=O)OCC (centres undefined)	KCNQ2 inh -5.77
Cc1cc(Cl)ccc1NC(=O)CSc1nnc(Cc2cccs2)n1Cc1ccco1	KCNQ2 inh -6.32
O=C(CCC(=O)N1CCOc2ccc(Cl)cc21)NCCCN1CCN(Cc2ccccc2)CC1	none
CN1c2ccccc2C(C)(C)C12CC(CCl)=NO2 (centres undefined)	none
N=C1S/C(=C\c2ccco2)C(=O)N1c1nccs1	KCNQ2 pot 9.12
CCc1ccc(NC(=O)C(=O)NCC2CCCN2S(=O)(=O)c2ccccc2)cc1 (centres undefined)	none
COc1ccc(-c2cn3nc(SCC(=O)NCC4CCCO4)ccc3n2)cc1 (centres undefined)	none (no result: KCNQ2 pot)
CC(C)OC(=O)CSc1nnc(CNc2cccc(Cl)c2)n1C	none
Cc1nc(NCCc2cnc[nH]2)c2oc3ccccc3c2n1	none
N#Cc1c(C(F)(F)F)cc(-c2ccc(F)cc2)[nH]c1=O	none
CCOc1ccc(OCCC(=O)N(CC)CC(=O)Nc2ccccc2C(F)(F)F)cc1	none (no result: KCNQ2 pot)
Cc1ccc(C(=O)N2Cc3ccccc3CC2C(=O)O)cc1 (centres undefined)	none
Cc1c(NC(=O)C(C)OC(=O)c2ccc(Br)o2)c(=O)n(-c2ccccc2)n1C (centres undefined)	none
COc1ccccc1NC(=O)CN1CCN(c2ccccc2OC)CC1	none
Cn1cnnc1Sc1ccc(C(=O)OCC(=O)NC2CC2)cc1[N+](=O)[O-]	none
CC(C)(C)NC(=O)C(=O)NNC(=O)c1ccc(C(C)(C)C)cc1	KCNQ2 pot 12
CC(C)(C)N/N=C1\CC(c2ccccc2)Oc2ccccc21 (centres undefined)	KCNQ2 inh -7.17
COc1ccc(N2C3=C(CC4=C2CC(C)(C)CC4=O)C(=O)CC(C)(C)C3)cc1	KCNQ2 inh -10
Cc1nn(Cc2ccccc2)c(Cl)c1C(=O)OCc1nnc(-c2ccc(Cl)cc2)o1	KCNQ2 inh -6.1
CCOC(=O)C1=NN(C(=O)c2cccc(Br)c2)C(O)(C(C)(C)C)C1 (centres undefined)	KCNQ2 pot 22
O=C(Cn1ncc2c([nH]c3ccccc32)c1=O)Nc1ccc(CN2CCCCC2)cc1	none (no result: KCNQ2 pot)
Cc1ccc(S(=O)(=O)n2cccc2C)cc1	none
Cc1cccc(NC(=O)CSc2nnc(-c3cc(C)[nH]n3)n2N)c1	none
CC1CCN(c2oc(Cc3cccc4ccccc34)nc2C#N)CC1	KCNQ2 inh -5.93
Clc1ccc(CSC2=NCCCN2)cc1Cl	none
CC1CCc2sc(-c3n[nH]c(=S)o3)cc2C1 (centres undefined)	none
COc1ccc(NC(=O)c2cc(OC)c(OC)c(OC)c2Br)cc1OC	none
CC(=O)Nc1cccc(NC(=O)CSc2ncc(-c3ccc(Cl)cc3)n2Cc2ccco2)c1	KCNQ2 inh -6.64
C(=C\c1ccccc1)/CN1CCN(C(c2ccccc2)c2ccccc2)CC1	none (no result: KCNQ2 pot)
COc1cc([N+](=O)[O-])ccc1NC(=O)NNC(=O)C(C)Oc1ccc(F)cc1F (centres undefined)	none (no result: KCNQ2 pot)
CC(C)(C)OC(=O)NCCc1nnc(SCC(=O)c2ccc(Cl)cc2)o1	none (no result: KCNQ2 pot)
COc1ccccc1OCC(=O)Nc1cc2c(cc1C(=O)O)OCCCO2	none (no result: KCNQ2 pot)
O=C(CO/N=C/c1ccccc1OC(F)F)N1CCc2ccccc21	none (no result: KCNQ2 pot)
CCOC(=O)C1=C(C)NC(C)=C(C(=O)OCC)C1c1ccccc1/C=C/C(=O)OC(C)(C)C	KCNQ2 inh -6.7
NC(=O)CSc1ccc(F)cc1	none (no result: KCNQ2 pot)
COC(=O)c1ccccc1NC(=O)c1cc2sccc2n1C	KCNQ2 inh -6.1
O=Cc1cc2ccccc2nc1SCCCF	none
O=C(CSc1nnc(COc2ccc(Cl)cc2)o1)N1c2ccccc2CCc2ccccc21	KCNQ2 inh -9.41
